Laboratory results from PMC4336329 (PLoS ONE, 2015).
Hit rate of the full screen: of about 310,000 compounds, about 14,000 (4.5%) showed an effect of 50% or more. Effects have a minus sign here. The full list was thinned out, with strong results kept by preference.

Target: human ether-à-go-go-related gene (hERG) potassium channel (human, UniProt Q12809)
Experiment: primary screen, population patch clamp on CHO cells stably expressing hERG; higher = less effect of the substance
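Further: peak tail current of the secondary pulse compared with the same well before compound.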

human ether-à-go-go-related gene (hERG) potassium channel, sequence (Q12809 whole entry, looked up): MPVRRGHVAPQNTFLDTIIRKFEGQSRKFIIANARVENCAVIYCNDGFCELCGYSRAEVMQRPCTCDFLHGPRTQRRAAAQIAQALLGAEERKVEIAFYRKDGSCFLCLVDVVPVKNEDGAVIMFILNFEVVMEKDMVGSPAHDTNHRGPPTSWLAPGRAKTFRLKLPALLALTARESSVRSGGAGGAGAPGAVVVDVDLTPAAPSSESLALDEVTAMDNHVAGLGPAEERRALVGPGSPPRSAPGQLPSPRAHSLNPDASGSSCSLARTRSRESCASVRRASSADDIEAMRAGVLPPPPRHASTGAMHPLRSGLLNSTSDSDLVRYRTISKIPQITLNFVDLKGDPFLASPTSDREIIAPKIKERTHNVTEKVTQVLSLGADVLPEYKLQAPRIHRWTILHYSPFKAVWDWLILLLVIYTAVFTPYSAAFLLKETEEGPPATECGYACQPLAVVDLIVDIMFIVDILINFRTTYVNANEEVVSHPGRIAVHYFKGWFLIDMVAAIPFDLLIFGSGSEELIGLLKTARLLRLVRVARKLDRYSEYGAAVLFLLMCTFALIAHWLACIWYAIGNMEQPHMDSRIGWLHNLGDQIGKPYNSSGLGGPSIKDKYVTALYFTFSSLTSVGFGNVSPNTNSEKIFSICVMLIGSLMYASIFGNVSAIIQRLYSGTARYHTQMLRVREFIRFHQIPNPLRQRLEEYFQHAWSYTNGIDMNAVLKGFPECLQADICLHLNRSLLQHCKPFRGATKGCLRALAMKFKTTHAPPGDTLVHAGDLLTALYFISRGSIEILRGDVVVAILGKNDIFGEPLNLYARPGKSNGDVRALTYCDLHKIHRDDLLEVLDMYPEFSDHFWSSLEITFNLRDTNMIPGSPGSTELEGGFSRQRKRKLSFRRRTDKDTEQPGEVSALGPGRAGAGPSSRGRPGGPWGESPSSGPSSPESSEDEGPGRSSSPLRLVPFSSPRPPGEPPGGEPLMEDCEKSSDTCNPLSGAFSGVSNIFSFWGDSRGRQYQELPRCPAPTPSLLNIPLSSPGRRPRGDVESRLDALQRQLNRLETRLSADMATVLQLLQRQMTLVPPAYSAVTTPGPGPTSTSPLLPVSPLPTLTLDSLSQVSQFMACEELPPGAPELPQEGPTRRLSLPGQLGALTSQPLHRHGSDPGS

SMILES	hERG current change (%, negative = inhibition) at 10uM [%]
CCOc1ccc2[nH]c(=O)c(CN(CCOC)C(=O)N3CCOCC3)cc2c1	13.5
CC(=O)Nc1ccc(NC(=O)CSc2nccn2Cc2ccc(Cl)cc2)cc1	-9.56
Cc1ccc(NC(=O)CCCCCN2C(=O)[C@@H]3Cc4ccccc4CN3C2=O)c(C)c1	2.68
COc1ccc(N2CCN(C(=O)Cn3ncc4c([nH]c5ccccc54)c3=O)CC2)cc1	9.02
O=C(c1ccc2c(c1)OCCO2)N1CCN(c2ccc([N+](=O)[O-])cc2)CC1	-47.1
CCN(CC)CCSc1nc2ccccc2c(=S)n1-c1ccccc1.Cl	-51.9
O=C(CCCSc1nnc(-c2cccs2)n1CC1CCCO1)c1ccccc1 (centres unmarked)	-65.1
COc1ccc(N(C)C(=O)c2cn(CC(C)C)c(=O)c3cc(OC)c(OC)cc23)cc1	8.8
COc1ccc(NC(=O)NCCCN2CCC(Cc3ccccc3)CC2)cc1	-77.5
O=C(CN1CCOCC1)Nc1c(C(=O)C2CC2)oc2ccccc12	-6.8
CC1CC(=O)Nc2ccccc2N1S(=O)(=O)c1cccc(F)c1 (centres unmarked)	9.89
CCC(=O)N1CCN(c2c(Cl)cccc2[N+](=O)[O-])CC1	-13.5
CCCCC(CC(C)O)c1n[nH]c(=S)n1-c1ccccc1 (centres unmarked)	3.1
COc1cccc(NC(=O)C2CCN(Cc3cnn(-c4ccccc4)c3-n3cccc3)CC2)c1	-45.5
Cc1ccc(S(=O)(=O)N2CCN(c3ccc(C(=O)N4CCOCC4)cc3[N+](=O)[O-])CC2)cc1	-59
Cn1c(-c2ccc(F)cc2)cnc1NCc1cc2c(cc1[N+](=O)[O-])OCO2.O=C(O)C(=O)O	-57.8
Cc1ccc(NC(=O)OCCNC(=O)c2ccncc2)cc1	8.86
Cn1cc(C(c2ccccc2OCC(=O)O)c2cn(C)c3ccccc23)c2ccccc21	3.58
Cc1sc2ncnc(NCC3CCCO3)c2c1C.Cl (centres unmarked)	-1.4
CSc1ccc(S(=O)(=O)Nc2ccc(NC(C)=O)cc2)cc1	-11.3
O=C1N(C2CCCC2)C[C@@H]2C[C@@H](c3cccn3-c3ccccn3)N3CCC[C@@]123	-62.6
CC(C)CCN1CCN(CCCn2cccn2)CC1CCO (centres unmarked)	-6.72
O=C(Nc1ccccc1N1CCOCC1)c1ccc2c(c1)C(=O)N(Cc1ccncc1)C2=O	-58.8
O=C(NCCCN1CCN(c2cccc(Cl)c2)CC1)c1ccc(N2CCCC2=O)cc1	-26.4
O=C(CC(C(=O)O)c1ccc(Cl)cc1Cl)c1ccc(Cl)cc1 (centres unmarked)	11.4
Cc1ccccc1OCc1nnc2n1CC(C)S2 (centres unmarked)	7.43
O=C(NCCCl)Nc1cccnc1Cl	12.2

SMILES	hERG current change (%, negative = inhibition) at 10uM [%]
COc1cc(NC(=O)C2CCCCC2)c(OC)cc1NC(=O)CN1CCCCC1	-12
Cn1c(=O)c2c(nc(SCCN3CCCCC3)n2C)n(C)c1=O	3.49
Cn1c(=O)c2c(nc(CN3CCN(c4ccccc4)CC3)n2CCc2ccccc2)n(C)c1=O	-33.7
CCOC(=O)c1nnn2c1nc(N1CCOCC1)c1ccccc12	-20.4
O=C(/C=C/c1ccc([N+](=O)[O-])cc1)NCCSCc1ccco1	-61.3
O=C(CN1CCN(c2ccccc2)CC1)Nc1cccc([N+](=O)[O-])c1	2.69
Cc1cc(S(=O)(=O)N2CCCC(C)C2)ccc1-n1cnnn1 (centres unmarked)	5.72
Cc1ccc2cc(/C=C/C(=O)c3ccco3)c(Cl)nc2c1	15.2
COC(=O)Cn1cc(C(=O)C2CC2)c2ccccc21	2.2
CCN1CCN(C(=O)CCc2nnc3ccc(N4CCN(c5cccc(OC)c5)CC4)nn23)CC1	-5.55
CCn1cc(C(=O)O)c(=O)c2cnc(N3CCN(C(=S)Nc4ccccc4)CC3)nc21	2.24
C=CCN=C1N[C@@H](c2ccccc2)C(C(=O)OC)=C(C)N1CCOC	-13
CCCC(=O)NC(c1ccc(Cl)cc1Cl)c1ccc2cccnc2c1O (centres unmarked)	0.094
COc1cccc(NC(=O)c2ccc[n+](C)c2)c1.[I-]	18.2
O=C(Nc1nc2ccccc2[nH]1)c1ccc(OC(F)F)cc1	-11
Cl.N#Cc1cccc(C(c2nnnn2Cc2ccccc2)N2CCCC2)c1 (centres unmarked)	-22.7
CCN1CCN(c2c(S(=O)(=O)c3ccc(C)c(C)c3)cnc3ccc(F)cc23)CC1	-53.4
O=C(CSc1nc2ccccc2s1)NCCOc1ccc(Cl)cc1	-3.32
COc1ccc(C(CNC(=O)c2oc3c(Cl)cccc3c2C)N2CCCC2)cc1 (centres unmarked)	-50.9
CCOC(=O)N1CCN(c2nc(C)c3c(n2)CCCC3=O)CC1	7.97
CN(c1ccc(OCC(=O)OCC(=O)Nc2ccc(Br)cc2)cc1)S(=O)(=O)c1cccs1	-0.388
COC(=O)c1cc(S(=O)(=O)NCCc2ccccc2)c[nH]1	5.93
CN(C)S(=O)(=O)N1CCC(CO)(CCc2ccccc2)CC1	-8.86
CC(=O)NC(Cc1cc(C)ccc1C)C(=O)N1CCN(C(=O)c2ccc(Br)cc2)CC1 (centres unmarked)	-71.8
CN1CCN(S(=O)(=O)c2ccc(Cl)c3ccccc23)CC1	-1.62
Nc1c(-c2ccccc2)cnn1-c1cccc(Cl)c1	-12.3
